# Results published in ChEMBL document CHEMBL5606458, “ASAP - ZIKV NS2B-NS3 protease fluorescence single point” (2024).
# The whole screen tested about 2,700 compounds, of which about 160 (5.9%) showed an effect of 50% or more. The sample holds strong results, similar compounds and a random draw of the others, so the mix is not that of the screen.
# Target: Nonstructural protein 3 (Zika virus) (UniProt A0A024AXB9)
# [1] = PRVABC59, Concentration 15.0 uM, Number of replicates 1.0
# [2] = PRVABC59, Concentration 50.0 uM, Number of replicates 1.0
# Nonstructural protein 3 (Zika virus), sequence (A0A024AXB9 as listed by the source): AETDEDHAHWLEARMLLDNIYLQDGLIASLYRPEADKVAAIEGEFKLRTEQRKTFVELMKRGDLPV
compound,measurement,setting,value
COc1nscc1-c1ccccc1C(=O)Nc1cnn(C)c1,inhibition,"PRVABC59, Concentration 49.5 uM, Number of replicates 2.0, Standard deviation 2.0613155081961194 %",-1.46%
same,inhibition,"PRVABC59, Concentration 99.01 uM, Number of replicates 2.0, Standard deviation 1.0972097923679232 %",1.42%
same,inhibition,"PRVABC59, Concentration 198.0 uM, Number of replicates 2.0, Standard deviation 0.19246139208887503 %",3.36%
O=C(Cn1sc2ccccc2c1=O)Nc1cccc(OCc2cn(CC(=O)Nc3ccccc3Oc3ccccc3)nn2)c1,inhibition,"PRVABC59, Concentration 49.5 uM, Number of replicates 2.0, Standard deviation 0.019067908615904634 %",53.7%
same,inhibition,"PRVABC59, Concentration 99.01 uM, Number of replicates 2.0, Standard deviation 0.0558469345004512 %",58.2%
same,inhibition,"PRVABC59, Concentration 198.0 uM, Number of replicates 2.0, Standard deviation 0.30102425600760013 %",69.5%
O=C(Nc1ccc(-n2cccn2)cc1)c1cc(Cl)ccc1NS(=O)(=O)c1ccc(Oc2ccccc2Cl)cc1,inhibition,[1],71.5%
CCN1CCN(c2ccc(NC(=O)c3cc(Cl)ccc3NS(=O)(=O)c3ccc(Oc4ccccc4Cl)cc3)cc2)CC1,inhibition,[1],17.1%
Cc1nccn1-c1ccc(NC(=O)c2cc(Cl)ccc2NS(=O)(=O)c2ccc(Oc3ccccc3Cl)cc2)cc1,inhibition,[1],43.8%
CCN(CC)S(=O)(=O)c1ccc(NC(=O)c2cc(Cl)ccc2NS(=O)(=O)c2ccc(Oc3ccccc3Cl)cc2)cc1,inhibition,[1],27.6%
O=C(NCc1cccc(-n2cccn2)c1)c1cc(Cl)ccc1NS(=O)(=O)c1ccc(Oc2ccccc2Cl)cc1,inhibition,[1],33.4%
O=C(Nc1ccc(-n2ccnc2)cc1)c1cc(Cl)ccc1NS(=O)(=O)c1ccc(Oc2ccccc2Cl)cc1,inhibition,[1],63.6%
COc1ccc([C@@H](C)NC(=O)C2CCN(c3ccc(C=O)cc3)CC2)cc1OC,inhibition,"PRVABC59, Concentration 10.0 uM, Number of replicates 1.0",22.9%
C[C@@H](CC(C)(C)c1ccccc1)NC(=O)c1cc(Cl)ccc1NS(=O)(=O)c1ccc(Oc2ccccc2Cl)cc1,inhibition,[1],18.2%
C[C@H](NC(=O)c1cc(Cl)ccc1NS(=O)(=O)c1ccc(Oc2ccccc2Cl)cc1)c1ccccc1C(F)(F)F,inhibition,[1],42.7%
C[C@H](NC(=O)c1cc(Cl)ccc1NS(=O)(=O)c1ccc(Oc2ccccc2Cl)cc1)c1cccc(C(F)(F)F)c1,inhibition,[1],39.3%
O=C(N[C@H](c1ccccc1)[C@@H](O)c1ccccc1)c1cc(Cl)ccc1NS(=O)(=O)c1ccc(Oc2ccccc2Cl)cc1,inhibition,[1],45.7%
CC(C)(C)[C@H](NC(=O)c1cc(Cl)ccc1NS(=O)(=O)c1ccc(Oc2ccccc2Cl)cc1)c1ccccc1,inhibition,[1],57.8%
O=C(N[C@H](c1ccccc1)C(F)(F)F)c1cc(Cl)ccc1NS(=O)(=O)c1ccc(Oc2ccccc2Cl)cc1,inhibition,[1],60.6%
Cc1cnccc1NC(=O)c1cccc(-n2cnnn2)c1,inhibition,"PRVABC59, Concentration 49.5 uM, Number of replicates 2.0, Standard deviation 4.148081450793093 %",-4.56%
same,inhibition,"PRVABC59, Concentration 99.01 uM, Number of replicates 2.0, Standard deviation 2.8220872377424997 %",-2.1%
same,inhibition,"PRVABC59, Concentration 198.0 uM, Number of replicates 2.0, Standard deviation 5.644174285824181 %",-3.31%
O=Cc1ccc(N2CCC(C(=O)Nc3ccc(F)cc3Br)CC2)cc1,inhibition,[2],20.8%
CCN(CCOc1ccccc1C)C(=O)C1CCN(c2ccc(C=O)cc2)CC1,inhibition,[2],25.1%
O=C(c1cc(Cl)ccc1NS(=O)(=O)c1ccc(Oc2ccccc2Cl)cc1)N1CCCN(c2ccc(C(F)(F)F)cn2)CC1,inhibition,[1],30%
CCN1CCOC[C@H]1C(=O)Nc1cc(Cl)cc(C(=O)NC(C)(C)CO)c1,inhibition,"PRVABC59, Concentration 49.5 uM, Number of replicates 2.0, Standard deviation 1.425535849610213 %",-1.8%
same,inhibition,"PRVABC59, Concentration 99.01 uM, Number of replicates 2.0, Standard deviation 1.345541763339264 %",-2.76%
same,inhibition,"PRVABC59, Concentration 198.0 uM, Number of replicates 2.0, Standard deviation 3.0049064318797343 %",-3.73%
